# PubChem BioAssay (NCATS)
# Results filed as inconclusive are left out. A call without a number means that no potency is given here. The source made the active and inactive calls. Calls follow the shape of the dose curve; as a rule, active = well fitted inhibition curve with a large enough effect; inconclusive = small, poorly fitted or top-dose-only effect; inactive = no such curve, though single readings can be large or run the other way.
# Experiment: P-glycoprotein substrates identified in KB-3-1 adenocarcinoma cell line, qHTS therapeutic library screen (AID 1346986); also: nearly all actives have a fitted effect of over 60% in size
# Conditions: KB-3-1 parental cells viability, CellTiter-Glo, 72 h; series mostly up to 44.5 µM
# How it was run: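 Compounds were tested in dose-response against KB-3-1 and KB-8-5-11 cells at 37 degree C for 72 h, and viability was measured by luminescence. AC50 values came from curve fitting with class-based activity calls.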
Compound,outcome,Potency
NC(=O)[C@H](Cc1ccccc1)NC(=O)[C@H](CCCN=C(N)N)NC(=O)C12CC3CC(CC(C3)C1)C2,inactive [at 9.29 µM],
C/C=C(\C)C(=O)OC[C@H]1O[C@@H](O[C@H]2[C@@H](O[C@H]3O[C@H](COC(=O)/C(C)=C/C)[C@@H](O)[C@H](O)[C@H]3O[C@@H]3O[C@H](CO)[C@@H](O)[C@H](OC(=O)/C(C)=C/C)[C@H]3O)O[C@H](COC(=O)/C(C)=C/C)[C@@H](O)[C@@H]2O)[C@H](O)[C@@H](O)[C@@H]1O,inactive [at 9.29 µM],
C[C@@]12CC3(S(=O)(=O)O)OC(O1)[C@]1(COC(=O)c4ccccc4)[C@H]3C[C@]21O[C@@H]1O[C@H](CO)[C@@H](O)[C@H](O)[C@H]1O,,inactive
CC(=O)c1[nH]cc(CCC(=O)O)c1CC(=O)O,,inactive
COc1cc(C(=O)OCC2=CCC3C(C(=O)O)=COC(O[C@@H]4O[C@H](CO)[C@@H](O)[C@H](O)[C@H]4O)C23)ccc1O (some centres not stated),,inactive
CCOC(=O)CSc1nc2c(sc3ccccc32)c(=O)n1CCCN1CCCC1,,inactive
C=C1CCC2(OC1)OC1CC3C4CC=C5CC(O)CC(O[C@@H]6OC[C@H](OC(=O)C(O)C(C)CC)[C@H](O)[C@H]6O[C@@H]6O[C@@H](C)[C@H](O)[C@@H](O)[C@H]6O)C5(C)C4CCC3(C)C1C2C (some centres not stated),inactive [at 9.29 µM],
C/C(=C\CO)CC/C=C(\C)C(=O)O[C@@H]1O[C@H](CO)[C@@H](O)[C@H](O)[C@H]1O,,inactive
Nc1ncnc2c1ncn2[C@H]1O[C@@H](C(=O)N2CCN(CC(=O)Nc3cccc4c3CNC4=O)CC2)[C@H](O)[C@@H]1O,,inactive
CC1(C)[C@H]2C[C@H](C/C=C\CCCC(=O)O)[C@@H](NC(=O)c3csc4ccc(O)cc34)[C@@H]1C2,,inactive
CC(=O)/C=C/C1(O)C(C)CC(O[C@@H]2O[C@H](CO)[C@@H](O)[C@H](O)[C@H]2O)CC1(C)C (some centres not stated),,inactive
O=C(O[C@@H]1O[C@H](CO)[C@@H](O)[C@H](O)[C@H]1O)c1ccccc1,,inactive
C=C1CC2C3(C)C(O)CC(=O)C(C)(C)C3C(O)C(OC(C)=O)C2(C)C2C(=O)OC(C)(C(=O)OC)C(=O)C12C (configuration not stated),,inactive
C=C1[C@@H]2CC[C@@]3(C)[C@H](c4ccoc4)OC(=O)C[C@]13O[C@H]1CC(=O)C(C)(C)[C@H](C(O)C(=O)OC)[C@]12C (some centres not stated),,inactive
O=C(/C=C/N1C[C@@H]2C[C@@H]1CN2c1ccccn1)c1ccccc1O,,inactive
C=C1CC[C@@]2(OC1)O[C@H]1CC3[C@@H]4CC=C5C[C@@H](O)C[C@@H](O[C@@H]6OC[C@H](O)[C@H](O)[C@H]6O[C@@H]6O[C@@H](C)[C@H](O)[C@@H](O)[C@H]6O)[C@]5(C)C4CC[C@]3(C)[C@H]1[C@@H]2C (some centres not stated),,inactive
O=C(Cn1c2ccccc2c2nc3n(c(=O)c21)CCS3)N1CCCC1,,inactive
